In experiment [1] the target is Cytochrome P450 1A2 (Homo sapiens) (UniProt P05177). Description: p450-cyp1a2 (AID 410; calls by dose curve; note: potency is the fitted concentration of half-maximal effect). The gist of the method: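 20nM CYP1A2, 100uM Luciferin-ME (=Km), 100mM KPO4; cpd 10 min RT; +NADPH regen, 60 min RT; stop/detect 20 min; luminescence. Normalized to furafylline 57 uM = full inhibition.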
The nature of experiment [2]: NFAT Signaling Pathway (AID 444; active = well fitted curve in either direction with a large enough effect, not every such curve was filed as active;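 note: carbachol stimulus at about its EC50 of 1 µM final; % is set by controls: 0 for no effect and ±100 for the full control effect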). The note with it: Jurkat NFAT-bla M1, carbachol, beta-lactamase ratio, 5 h; at 7.69 µM (top of the series) unless noted. The gist of the method: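 Jurkat cells carrying an NFAT-driven β-lactamase reporter and co-transfected muscarinic M1 receptor were treated with compound plus carbachol (1 uM final, an EC50 level) for 5 h at 37 °C. CCF4 loading followed for 1 h at RT; 460/530 nm ratio gave %activity.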

The target in experiment [3] is Glucocorticoid receptor (Homo sapiens) (UniProt P04150). Description: GR-GFP Redistribution (AID 450;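 active = compounds whose dose series gives a full or clear partial fitted curve of increased nuclear translocation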; note: potency is the fitted concentration of half-maximal effect). The note with it: U2OS GR-GFP nuclear translocation, laser cytometry, 2 h.
The target is the same in experiment [4]. The experiment is described as follows: GR-EFC Redistribution (AID 451; calls by dose curve; note: potency is the fitted concentration of half-maximal effect). The note with it: CHO-K1 GR-EFC translocation, beta-gal luminescence, 2 h. A digest of the protocol: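 CHO-K1 cells stably expressing nuclear-localized β-gal enzyme acceptor and GR fused C-terminally to the enzyme donor fragment; ligand-driven nuclear translocation restores β-gal by complementation. Compounds titrated up to 46 uM final, 2 h at 37 °C; luminescence read.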

Experiment [5] addresses Mitogen-activated protein kinase 10 (Mus musculus) (UniProt Q61831). The experiment is described as follows: JNK3 AlphaScreen Assay (AID 530; active = well fitted curve in either direction with a large enough effect, not every such curve was filed as active;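 note: kinase came from lysate of stimulated human HepG2 cells; signal reports phosphorylation of biotinylated GST-cJun 1-79 at Ser73 with 10 µM ATP; % is set by controls: 0 for no effect and ±100 for the full control effect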). A digest of the protocol: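 Biotinylated GST-cJun(1-79) served as substrate for JNK3 in HepG2 lysates stimulated with IL-1beta and TNF-alpha. ATP was 10 uM final, pH 7.6. Ser73 phosphorylation was quantified by AlphaScreen (680 nm excitation).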

Experiment [6] has as its target 3',5'-cyclic-AMP phosphodiesterase 4B (Homo sapiens) (UniProt Q07343). Description: qHTS Assay for Inhibitors of PDE-IV (AID 607; active = well fitted activation curve with a large enough effect in the main read-out, with a control signal flat, not every such curve was filed as active; note: % of control where 0% means no effect). The gist of the method: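 Cell-based read-out of cAMP via a modified cyclic nucleotide-gated channel and membrane potential dye (535/590 nm) in HEK293 cells expressing PDE4 endogenously. Compounds tested up to 22.9 uM final; 100 uM RO 20-1724 reference.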

Experiment [7] in a line: qHTS Assay for Lipid Storage Modulators (AID 1519; calls by dose curve). The note with it: Drosophila S3 cells, BODIPY lipid droplet/cell ratio, laser cytometry, cells loaded with oleic acid; for activity change, negative = inhibition: at 57.5 µM (top of the series). A digest of the protocol:
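Cells seeded at 5,000 per well were treated with compounds over a concentration series and loaded with oleic acid (400 uM, as added). Lipid droplet fluorescence (488 nm excitation, 500-530 nm channel) was read by laser-scanning cytometry and normalized to 20 uM Triacsin C.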

In experiment [8] the target is Dual specificity protein kinase CLK4 (Homo sapiens) (UniProt Q9HAZ1). Description: qHTS Assay for Inhibitors of CDC-like Kinase 4 (Kinase-Glo Assay) (AID 1770). Note: nearly all actives have a fitted effect of over 65% in size. Note: potency is the fitted concentration of half-maximal effect. The gist of the method:
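Clk4 25 nM, RS peptide 100 uM, ATP 1 uM, pH 7.5 Tris, 10 mM MgCl2, 2.5 mM DTT; 4.5 h RT; ATP depletion read by Kinase-Glo luminescence.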

The target is the same in experiment [9]. Description: qHTS Assay for Inhibitors of CDC-like Kinase 4 (ADP-FP Assay) (AID 1795). Note: nearly all actives have a fitted effect of over 60% in size. Note: potency is the fitted concentration of half-maximal effect. The gist of the method: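 Kinase activity was followed as ADP output, converted from fluorescence polarization with a calibration curve. Reactions ran one hour at low ATP (1 uM) with RS peptide substrate.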
The nature of experiment [10]: Primary qHTS for small molecule stabilizers of the endoplasmic reticulum resident proteome: Secreted ER Calcium Modulated Protein (SERCaMP) assay (AID 1508630). Note: % is set by controls: 0 for no effect and ±100 for the full control effect. A digest of the protocol:
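The SH-SY5Y reporter protocol was run at 3 concentrations up to 38.3 uM (primary) or 11 concentrations (follow-up): 16 h compound, 100 nM thapsigargin for 4 h, then extracellular luciferase luminescence.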

For experiment [11], the target named is Rap guanine nucleotide exchange factor 3 (Homo sapiens) (UniProt O95398). Description: Confirmatory qHTS for agonist of cAMP-regulated guanine nucleotide exchange factor 3 (EPAC1) (AID 1645881).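 Note: EPAC1 catalysed release of BODIPY-GDP from Rap1B seen as fluorescence loss; nearly all actives have a fitted effect of over 75% in size.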
For experiment [12], the target named is Lysosomal acid glucosylceramidase (Homo sapiens) (UniProt P04062). Description: Glucocerebrosidase-p2 (AID 348; in the data active = potency below about 10 µM; note: potency is the fitted concentration of half-maximal effect). Conditions: purified GBA, blue fluorogenic substrate, 40 min. A digest of the protocol: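 Normal human glucocerebrosidase (0.2 nM) with blue fluorogenic substrate (80 uM final) in citrate/phosphate pH 5.9 with 10mM sodium taurocholate, 0.01% tween-20; 40 min RT, NaOH/glycine stop; fluorescence Ex 365/Em 440; AC50 from a titration from 0.6 nM upwards.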

Experiment [13] is described as follows: Stat Signaling Pathway (AID 446; active = well fitted curve in either direction with a large enough effect, not every such curve was filed as active;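 note: ME-180 cervical cancer cells given 40 pM IL-6 alongside compound; SIE-controlled beta-lactamase reporter measured as 460/530 nm FRET emission ratio; % is set by controls: 0 for no effect and ±100 for the full control effect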). The note with it: ME-180 SIE beta-lactamase reporter, IL-6 stimulated, 5 h; at 7.69 µM (top of the series) unless noted. A digest of the protocol:
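FRET read-out (405 nm excitation, 460/530 nm emission) of a beta-lactamase reporter under a STAT-inducible element in ME-180 cervical carcinoma cells. Cells with compound receive 40 pM IL-6 for 5 h. Values are normalised to AC90 stimulation and AC90 JAK-inhibitor controls.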

The target of experiment [14] is Rap guanine nucleotide exchange factor 4 (Homo sapiens) (UniProt Q8WZA2). Description: Confirmatory qHTS for antagonist of cAMP-regulated guanine nucleotide exchange factor 4 (EPAC2) (AID 1645885). Note: potency is the fitted concentration of half-maximal effect; nearly all actives have a fitted effect of over 25% in size.
A short description of experiment [15]: AP1 Signaling Pathway (AID 357; active = well fitted curve in either direction with a large enough effect, not every such curve was filed as active; note: % is set by controls: 0 for no effect and ±100 for the full control effect). The note with it: ME-180 (cervical carcinoma) AP-1-bla reporter, EGF-induced, beta-lactamase ratio, 5 h; at 7.69 µM (top of the series) unless noted. A digest of the protocol: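 In this screen, ME-180 cells in Opti-MEM with 0.5% dialyzed FBS received EC50 EGF and compound titrations for 5 h. AP-1 reporter beta-lactamase was detected via CCF4 ratio, giving AC50 for positive and negative modulators.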

Experiment [16] concerns the target Dual specificity protein kinase CLK4 (Homo sapiens) (UniProt Q9HAZ1). Description: qHTS Assay for Inhibitors of CDC-like Kinase 4 (ADP-Glo Assay) (AID 1771). Note: nearly all actives have a fitted effect of over 70% in size. Note: potency is the fitted concentration of half-maximal effect. The gist of the method:
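25 nM Clk4, 100 uM RS peptide, 1 uM ATP (final); 2 mM MgCl2, 0.5 mM EGTA, 2.5 mM DTT, 0.01% Triton X-100; 1 hr RT. ADP-Glo readout: ATP depletion 45 min, conversion/luciferase 30 min, luminescence.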

The target of experiment [17] is Ubiquitin carboxyl-terminal hydrolase 1 (Homo sapiens) (UniProt O94782). The experiment is described as follows: Inhibitors of USP1/UAF1: Pilot qHTS (AID 504865).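 Note: rhodamine fluorescence freed from ubiquitin-rhodamine substrate followed over time; top concentration of the series differs between compounds; % is set by controls: 0 for no effect and ±100 for the full control effect; nearly all actives have a fitted effect of over 35% in size.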 A digest of the protocol: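 Enzyme-free wells gave the negative control, while test wells held 1nM USP1/UAF1 preincubated with compound for 15 min at room temperature. Ub-Rho at 150nM final started the reaction, and fluorescence at 480/540 nm was recorded kinetically.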

The target in experiment [18] is Cytochrome P450 3A4 (Homo sapiens) (UniProt P08684). The experiment is described as follows: qHTS Assay for Activators of Cytochrome P450 3A4 (AID 885). Note: nearly all actives have a fitted effect of over 65% in size. A digest of the protocol:
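Luminescent readout of luciferin formed from 25 uM Luciferin-PPXE (KM level) by 20 nM CYP3A4 in 200 mM KPO4, with 60 min NADPH-driven reaction at room temperature after 10 min compound exposure. Ketoconazole (57 uM) defined 100% inhibition.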

The mark [19] stands for this setting: measured here: cell count channel max response.
[20] abbreviates: measured here: lipid channel max response.

Results filed as inconclusive are left out. Calls of active or inactive are those of the source. Unless noted, calls come from the whole dose curve; as a rule, active = well fitted curve in the direction sought with a large enough effect; inconclusive = small, poorly fitted or top-dose-only effect, or another doubt; inactive = no such curve, though single readings can be large; an effect the other way counts as inactive or inconclusive. Where only a bound is given, the exact number is not on record here.

Sequence of Lysosomal acid glucosylceramidase (Homo sapiens) (P04062 whole entry, looked up): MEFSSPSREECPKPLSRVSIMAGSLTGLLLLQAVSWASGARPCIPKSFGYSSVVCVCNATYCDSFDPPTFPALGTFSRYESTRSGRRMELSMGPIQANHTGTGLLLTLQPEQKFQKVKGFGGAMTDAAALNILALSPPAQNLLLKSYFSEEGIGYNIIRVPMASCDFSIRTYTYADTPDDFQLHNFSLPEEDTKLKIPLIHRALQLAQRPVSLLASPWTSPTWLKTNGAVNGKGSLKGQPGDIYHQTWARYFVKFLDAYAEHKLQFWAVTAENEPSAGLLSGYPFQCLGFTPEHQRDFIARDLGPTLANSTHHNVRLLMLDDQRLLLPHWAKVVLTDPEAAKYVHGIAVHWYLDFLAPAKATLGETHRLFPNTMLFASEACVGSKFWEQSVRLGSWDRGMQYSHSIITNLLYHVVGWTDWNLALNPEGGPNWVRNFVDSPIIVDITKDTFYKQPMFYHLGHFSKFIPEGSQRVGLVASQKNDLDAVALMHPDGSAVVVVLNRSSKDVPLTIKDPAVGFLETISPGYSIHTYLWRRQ
Sequence of Dual specificity protein kinase CLK4 (Homo sapiens) (Q9HAZ1 whole entry, looked up): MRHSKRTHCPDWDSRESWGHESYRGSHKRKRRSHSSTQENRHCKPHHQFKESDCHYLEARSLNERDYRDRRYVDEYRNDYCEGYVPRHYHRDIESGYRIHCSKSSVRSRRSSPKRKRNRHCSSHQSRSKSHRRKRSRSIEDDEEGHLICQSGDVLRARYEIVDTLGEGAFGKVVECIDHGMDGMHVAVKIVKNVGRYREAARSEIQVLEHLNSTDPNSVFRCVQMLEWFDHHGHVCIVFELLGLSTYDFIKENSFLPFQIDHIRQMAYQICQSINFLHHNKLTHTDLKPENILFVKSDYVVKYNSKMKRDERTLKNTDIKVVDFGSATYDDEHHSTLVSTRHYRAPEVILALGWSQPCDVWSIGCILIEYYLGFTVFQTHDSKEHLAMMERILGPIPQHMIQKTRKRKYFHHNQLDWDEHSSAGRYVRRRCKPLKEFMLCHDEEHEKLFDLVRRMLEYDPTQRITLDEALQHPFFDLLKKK
Sequence of Cytochrome P450 1A2 (Homo sapiens) (P05177 whole entry, looked up): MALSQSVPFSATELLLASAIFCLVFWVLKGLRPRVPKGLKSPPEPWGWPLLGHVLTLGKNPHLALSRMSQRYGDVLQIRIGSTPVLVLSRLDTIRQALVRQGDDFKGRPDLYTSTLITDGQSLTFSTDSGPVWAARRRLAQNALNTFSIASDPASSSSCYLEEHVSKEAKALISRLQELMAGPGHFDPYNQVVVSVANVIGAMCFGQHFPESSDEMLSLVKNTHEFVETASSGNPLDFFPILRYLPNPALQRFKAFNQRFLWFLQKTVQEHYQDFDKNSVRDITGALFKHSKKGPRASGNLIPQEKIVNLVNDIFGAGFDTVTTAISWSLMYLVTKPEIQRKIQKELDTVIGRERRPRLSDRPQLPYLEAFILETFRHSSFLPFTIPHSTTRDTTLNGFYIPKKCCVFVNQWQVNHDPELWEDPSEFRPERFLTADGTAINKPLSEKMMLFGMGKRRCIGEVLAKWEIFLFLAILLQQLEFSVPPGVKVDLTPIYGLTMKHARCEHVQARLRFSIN
Sequence of 3',5'-cyclic-AMP phosphodiesterase 4B (Homo sapiens) (Q07343 whole entry, looked up): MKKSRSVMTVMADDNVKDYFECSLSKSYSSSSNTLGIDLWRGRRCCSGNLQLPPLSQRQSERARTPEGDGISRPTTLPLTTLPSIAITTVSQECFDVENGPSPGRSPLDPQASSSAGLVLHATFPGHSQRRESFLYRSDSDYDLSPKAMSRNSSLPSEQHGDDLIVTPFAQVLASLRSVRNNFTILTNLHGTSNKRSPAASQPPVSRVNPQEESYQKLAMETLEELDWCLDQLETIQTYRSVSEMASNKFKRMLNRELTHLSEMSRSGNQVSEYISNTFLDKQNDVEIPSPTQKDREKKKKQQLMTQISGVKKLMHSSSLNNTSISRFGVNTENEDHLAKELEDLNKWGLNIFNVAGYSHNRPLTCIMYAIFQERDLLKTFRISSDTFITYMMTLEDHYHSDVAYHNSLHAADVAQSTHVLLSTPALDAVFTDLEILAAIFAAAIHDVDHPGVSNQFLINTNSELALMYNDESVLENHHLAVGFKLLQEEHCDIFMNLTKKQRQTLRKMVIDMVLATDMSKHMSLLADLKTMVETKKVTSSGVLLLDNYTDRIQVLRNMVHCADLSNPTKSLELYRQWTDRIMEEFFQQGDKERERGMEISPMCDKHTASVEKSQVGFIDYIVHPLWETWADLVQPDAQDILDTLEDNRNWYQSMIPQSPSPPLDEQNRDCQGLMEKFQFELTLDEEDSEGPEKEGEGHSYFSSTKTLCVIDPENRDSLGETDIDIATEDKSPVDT
Sequence of Ubiquitin carboxyl-terminal hydrolase 1 (Homo sapiens) (O94782 whole entry, looked up): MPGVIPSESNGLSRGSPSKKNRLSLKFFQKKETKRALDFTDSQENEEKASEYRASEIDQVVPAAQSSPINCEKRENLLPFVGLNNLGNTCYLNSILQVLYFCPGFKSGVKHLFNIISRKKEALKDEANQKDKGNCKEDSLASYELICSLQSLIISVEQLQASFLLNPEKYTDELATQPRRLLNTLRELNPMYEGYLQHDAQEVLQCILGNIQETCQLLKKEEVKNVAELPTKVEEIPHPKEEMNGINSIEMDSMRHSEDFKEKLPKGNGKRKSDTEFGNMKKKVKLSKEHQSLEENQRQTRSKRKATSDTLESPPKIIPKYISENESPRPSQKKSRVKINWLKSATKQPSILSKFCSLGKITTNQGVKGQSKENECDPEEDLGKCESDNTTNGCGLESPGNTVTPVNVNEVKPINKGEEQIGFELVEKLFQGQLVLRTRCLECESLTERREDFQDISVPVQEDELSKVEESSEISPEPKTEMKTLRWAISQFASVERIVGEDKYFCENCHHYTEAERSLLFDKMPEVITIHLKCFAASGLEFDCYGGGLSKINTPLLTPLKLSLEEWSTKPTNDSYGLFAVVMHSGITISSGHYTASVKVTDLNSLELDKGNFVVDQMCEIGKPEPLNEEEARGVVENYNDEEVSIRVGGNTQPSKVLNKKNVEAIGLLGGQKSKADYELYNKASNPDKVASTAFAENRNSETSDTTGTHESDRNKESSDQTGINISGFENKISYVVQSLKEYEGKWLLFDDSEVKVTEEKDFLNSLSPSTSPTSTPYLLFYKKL
Sequence of Glucocorticoid receptor (Homo sapiens) (P04150 whole entry, looked up, the tested form may be a part): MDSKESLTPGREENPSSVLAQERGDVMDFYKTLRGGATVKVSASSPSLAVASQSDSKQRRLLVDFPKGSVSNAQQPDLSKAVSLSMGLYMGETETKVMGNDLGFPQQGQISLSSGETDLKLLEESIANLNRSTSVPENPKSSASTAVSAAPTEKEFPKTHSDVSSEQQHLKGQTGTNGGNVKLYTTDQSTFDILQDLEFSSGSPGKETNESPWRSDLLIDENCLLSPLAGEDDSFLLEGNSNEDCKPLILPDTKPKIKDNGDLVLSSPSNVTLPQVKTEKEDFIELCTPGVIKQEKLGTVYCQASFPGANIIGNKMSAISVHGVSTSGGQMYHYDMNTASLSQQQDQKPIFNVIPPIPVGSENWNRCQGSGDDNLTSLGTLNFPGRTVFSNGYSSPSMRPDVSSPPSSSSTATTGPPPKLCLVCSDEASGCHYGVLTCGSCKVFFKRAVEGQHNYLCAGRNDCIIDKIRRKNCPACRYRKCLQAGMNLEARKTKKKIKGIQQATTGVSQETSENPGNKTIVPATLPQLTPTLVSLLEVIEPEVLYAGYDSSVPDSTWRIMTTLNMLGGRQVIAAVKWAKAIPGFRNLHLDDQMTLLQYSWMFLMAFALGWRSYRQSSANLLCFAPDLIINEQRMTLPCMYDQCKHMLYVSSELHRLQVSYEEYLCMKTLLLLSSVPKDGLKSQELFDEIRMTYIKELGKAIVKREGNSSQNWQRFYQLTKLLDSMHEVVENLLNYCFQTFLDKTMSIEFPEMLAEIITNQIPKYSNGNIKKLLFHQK
Sequence of Rap guanine nucleotide exchange factor 3 (Homo sapiens) (O95398 whole entry, looked up): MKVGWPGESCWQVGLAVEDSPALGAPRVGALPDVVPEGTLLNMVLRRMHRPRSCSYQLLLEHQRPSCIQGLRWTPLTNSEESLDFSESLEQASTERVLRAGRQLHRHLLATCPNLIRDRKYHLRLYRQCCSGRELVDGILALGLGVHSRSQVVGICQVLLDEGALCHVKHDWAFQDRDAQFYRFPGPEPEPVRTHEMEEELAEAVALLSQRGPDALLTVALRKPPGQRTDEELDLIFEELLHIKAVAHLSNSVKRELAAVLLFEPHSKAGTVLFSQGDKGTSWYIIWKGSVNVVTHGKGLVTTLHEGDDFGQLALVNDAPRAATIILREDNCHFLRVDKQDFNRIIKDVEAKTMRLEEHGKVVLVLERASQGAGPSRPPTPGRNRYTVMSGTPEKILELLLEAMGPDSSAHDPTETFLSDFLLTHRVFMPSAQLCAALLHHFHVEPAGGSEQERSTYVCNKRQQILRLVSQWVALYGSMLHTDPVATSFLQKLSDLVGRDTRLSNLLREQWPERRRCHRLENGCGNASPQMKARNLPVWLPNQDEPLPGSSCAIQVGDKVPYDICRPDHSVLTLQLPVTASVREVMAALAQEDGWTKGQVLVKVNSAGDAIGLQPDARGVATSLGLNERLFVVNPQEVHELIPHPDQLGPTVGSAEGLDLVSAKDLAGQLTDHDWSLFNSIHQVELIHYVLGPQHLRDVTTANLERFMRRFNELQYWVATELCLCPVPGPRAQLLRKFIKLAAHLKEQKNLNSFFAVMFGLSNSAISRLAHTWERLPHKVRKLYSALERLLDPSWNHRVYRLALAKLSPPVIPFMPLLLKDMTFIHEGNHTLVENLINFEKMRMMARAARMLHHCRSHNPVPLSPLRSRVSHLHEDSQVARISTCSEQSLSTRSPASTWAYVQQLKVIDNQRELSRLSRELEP

Regarding `COc1ccc(-c2nc3cnc(N4CCNCC4)nc3n(Cc3cccs3)c2=O)cc1`, the results for the Potency in experiment [1], in [3] and in [4] were 3.98 µM (active), > 46 µM (inactive) and > 46 µM (inactive), respectively. The results for the activity change, negative = inhibition in [2] and in [7] were 182% [activator] (active) and 1.49% (inactive), respectively. Further, the outcome in [5] and in experiment [11] was inactive. Also, the Potency result in experiment [6], in experiment [8], in experiment [9] and in experiment [10] was “inactive” in each case. The values for the max response in experiment [7] (setting [19]) and in experiment [7] (setting [20]) were 7.67% and 6.52%, respectively.
Turning to `O=C(c1cccc(F)c1)N1CCC2(CCN(Cc3cc(C(F)(F)F)cc(C(F)(F)F)c3)CC2)CC1`, the Potency in [12] was > 11.4 µM (inactive); in [4] it was > 46 µM (inactive); in experiment [14], 39.3 µM (active). The Potency result in [1], in experiment [6] and in experiment [10] was “inactive” each time. In addition, the activity, negative = inhibition in experiment [13] was 9.15% (inactive). The call in experiment [5] and in experiment [11] was inactive. In experiment [7], the activity change, negative = inhibition is 1.43% (inactive). Also, the values for the max response in experiment [7] (setting [19]) and in [7] (setting [20]) were 10.5% and 12.9%, respectively.
Consider `COCCNc1ncnc2ccc(-c3ccoc3)cc12`, for which the Potency was > 11.4 µM (inactive) in experiment [12]; 15.8 µM (active) in [1]; > 46 µM (inactive) in [3]; > 46 µM (inactive) in experiment [4]; 0.891 µM (active) in [8]; 1 µM (active) in experiment [16]. Moreover, in experiment [9], the Potency was 0.224 µM (active). For the same molecule, the activity change, negative = inhibition in [15] is -23.8% (inactive); in experiment [2], 11.2% (inactive); in [7] it was 0.0459% (inactive). In addition, the activity, negative = inhibition in experiment [13] is -12.8% (inactive). Also, the call in experiment [5] was inactive. In addition, the Potency result in experiment [6], in experiment [17] and in [10] was “inactive” in each case. The max response in experiment [7] (setting [19]) was 6.14%; in experiment [7] (setting [20]), 3.39%.
For `Cn1cc(-c2nc3cnc(N4CCNCC4)nc3n(C)c2=O)c2ccccc21`, the Potency in experiment [12] is > 11.4 µM (inactive); in experiment [1] it was 15.8 µM (active); in [3] it was > 9.22 µM (inactive); in experiment [4], > 46 µM (inactive). In addition, the results for the activity change, negative = inhibition in experiment [15], in experiment [2] and in experiment [7] were 4.46% (inactive), 6.17% (inactive) and 6.84% (inactive), respectively. For the same molecule, the activity, negative = inhibition in experiment [13] is 25.8% (inactive). In addition, the molecule was classed as inactive in experiment [5]. In addition, the Potency result in experiment [6], in [18], in experiment [8], in [16], in experiment [9] and in experiment [17] was “inactive” each time. Further, the Potency entry in experiment [10] is “inactive”. Besides, the max response was found to be 11.6% in experiment [7] (setting [19]) and 17.7% in experiment [7] (setting [20]).
With `N#CCCn1c(=O)cnc2cnc(Oc3ccccc3)nc21`, the Potency in experiment [12] was > 11.4 µM (inactive); in [1] it was 15.8 µM (active); in [3], > 9.22 µM (inactive); in [4], > 46 µM (inactive). Moreover, the activity change, negative = inhibition is -16.3% (inactive) in experiment [15], 11.7% (inactive) in [2] and 5.36% (inactive) in experiment [7]. The activity, negative = inhibition in [13] is -2.6% (inactive). In addition, the molecule was called inactive in experiment [5]. Besides, the max response in [7] (setting [19]) was found to be 9.06%; in experiment [7] (setting [20]), 13.1%. Besides, the Potency entry in experiment [8], in [16], in experiment [9], in experiment [17] and in experiment [10] was “inactive” throughout.
On to `COc1cccc(Cn2c(=O)c(-c3cccs3)nc3cnc(N(C)C)nc32)c1`, for which the Potency in experiment [12] was > 11.4 µM (inactive); in experiment [1] it was 15.8 µM (active); in experiment [3], > 9.22 µM (inactive); in [4], > 46 µM (inactive). Moreover, the results for the activity change, negative = inhibition in experiment [15], in [2] and in experiment [7] were -9.34% (inactive), 23.2% (inactive) and 3.91% (inactive), respectively. The activity, negative = inhibition in experiment [13] was 11.2% (inactive). Moreover, in experiment [5], the result was inactive. Moreover, the Potency result in experiment [6], in experiment [8], in [16], in experiment [9], in experiment [17] and in [10] was “inactive” each time. For the same molecule, the max response in experiment [7] (setting [19]) amounted to 25.6%; in experiment [7] (setting [20]) it was 27.3%.

Values taken from PubChem BioAssay (NCATS).
